Screening results (PubChem BioAssay)
Shown is part of a subset that was picked to be rich in hits.
FBPA Giardia inh: Giardia lamblia aldolase inhibition; A8B2U2; purified Giardia FBPA; Potency, µM (highest dose often 59.6 µM), inactives show top-dose activity, negative = inhibition, usual class: inhibitors; 0.71% of 290,000 active; further: potency means the concentration at half of the fitted maximal effect; on the % scale 0 is the no-effect control and ±100 the full control effect; nearly all actives have a fitted effect of over 55% in size
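40 nM FBPA preincubated 10 min at RT with compound (up to 57.5 uM final), then substrate plus GAPDH/TPI/NAD/arsenate coupling and diaphorase/resazurin added. Fluorescence read after 20 min at RT, 525/598 nm.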
Sm TGR block: inhibitors of Schistosoma mansoni thioredoxin glutathione reductase; Q962Y6; purified TGR, DTNB reduction, TNB absorbance 405 nm; Potency, µM (doses to about 114 µM), inactives show at the top dose activity change, negative = inhibition, most hits filed as inhibitors; 3% of 360,000 active; AID 485364; further: potency means the concentration at half of the fitted maximal effect; on the % scale 0 is the no-effect control and ±100 the full control effect; nearly all actives have a fitted effect of over 60% in size
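First, TGR (20 nM dispensed) and NADPH were mixed with compound. Second, a 15 min room-temperature incubation followed. Third, further NADPH and then DTNB were added to start the reaction. Finally, TNB absorbance was monitored kinetically.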
LmPK inhibitor: inhibitors of Leishmania mexicana pyruvate kinase; purified LmPK, Kinase-Glo ATP luminescence, 1 h; Potency, µM (series often up to 57.5 µM), for inactives: top-dose activity change, negative = inhibition, most hits filed as inhibitors; Q27686; 0.37% of 290,000 active; further: potency means the concentration at half of the fitted maximal effect; on the % scale 0 is the no-effect control and ±100 the full control effect
Target sequence (Q27686 whole entry, looked up): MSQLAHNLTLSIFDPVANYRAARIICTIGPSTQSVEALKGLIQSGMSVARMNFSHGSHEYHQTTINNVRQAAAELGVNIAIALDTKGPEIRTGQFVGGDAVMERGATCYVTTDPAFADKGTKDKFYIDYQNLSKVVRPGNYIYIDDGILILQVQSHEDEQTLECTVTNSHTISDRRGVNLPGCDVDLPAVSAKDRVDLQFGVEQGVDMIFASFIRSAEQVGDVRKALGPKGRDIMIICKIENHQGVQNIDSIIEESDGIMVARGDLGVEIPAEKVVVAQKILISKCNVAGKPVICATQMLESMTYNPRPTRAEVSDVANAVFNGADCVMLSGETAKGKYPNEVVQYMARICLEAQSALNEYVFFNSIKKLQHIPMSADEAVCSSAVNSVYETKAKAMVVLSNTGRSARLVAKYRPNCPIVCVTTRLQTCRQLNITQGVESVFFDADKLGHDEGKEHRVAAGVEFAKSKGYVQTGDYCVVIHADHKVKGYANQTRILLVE
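Purified LmPK (0.1 nM) converted ADP (0.1 mM) to ATP with PEP (0.5 mM) in imidazole buffer pH 7.2 with KCl and MgCl2, 1 h at room temperature. ATP was read by Kinase-Glo luminescence; data normalized to uninhibited and no-enzyme controls.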
Shiga inhibitor: Shiga toxin inhibition; Vero cells, Shiga toxin protein synthesis inhibition reporter; inhibition, % at 38.7 µM; 9.2% of 290,000 active; AID 2315; in the data active means inhibition mostly above about 28%, no sharp cut-off; inactive means mostly below about 43%; further: 0% is about no effect
CHX counter: counter-screen for Shiga toxin inhibitors: cycloheximide protein synthesis inhibition | cell reporter, cycloheximide protein synthesis inhibition counterscreen | max response, % | 12% of 300,000 active; in the data active means max response mostly above about 13%, no sharp cut-off; inactive means mostly below about 14%; further: read at 38.3 µM for the half of the compounds with a filed dose; 0% is about no effect
TbPYK inhibitor: blocks Trypanosoma brucei pyruvate kinase. Q57TT1. TbPYK enzyme, Kinase-Glo Plus ATP luminescence, 45 min. Potency, µM (doses to about 76.8 µM), inactives show top-dose activity, negative = inhibition, usual class: inhibitors. 0.12% of 410,000 active. AID 624173; further: potency means the concentration at half of the fitted maximal effect; on the % scale 0 is the no-effect control and ±100 the full control effect; nearly all actives have a fitted effect of over 50% in size
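In this concentration-response screen, enzyme-free wells defined baseline while DMSO plates tracked drift. Each reaction combined TbPYK, substrate, compound and 130 uM ADP for 45 min at room temperature. Kinase-Glo Plus luminescence gave the signal.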
Numbers without * were called inactive; [ ] = another dose, or the depositor's remark. Unless noted, the call rests on the fitted dose curve; in most records, active means well fitted curve in the direction sought with a large enough effect; inconclusive means small, poorly fitted or top-dose-only effect, or another doubt; inactive means no such curve, though single readings can be large; an effect the other way counts as inactive or inconclusive.

Screening CCC(=NCc1ccccc1)c1c(C(F)(F)F)[nH]n(-c2nc3ccccc3s2)c1=O returned FBPA Giardia inh -14%, Sm TGR block -1%, LmPK inhibitor 2%, Shiga inhibitor 36 and CHX counter 21*.
COc1ccc(NC(=O)N2CCCC(c3ccccc3)C2)cc1 (configuration not stated) was read as FBPA Giardia inh -26%, Sm TGR block -11%, LmPK inhibitor 3%, Shiga inhibitor 47, CHX counter 17* and TbPYK inhibitor -3%.
`Cc1c(C(=O)N2CCC(N3CCSCC3)CC2)oc2c(F)cccc12` gave Sm TGR block 4%, LmPK inhibitor 18%, Shiga inhibitor 33, CHX counter 23* and TbPYK inhibitor -18%.
Screening COc1cccc(/C=C2/SC(=S)N(CCCC(=O)Nc3ccc(O)cc3)C2=O)c1 returned Sm TGR block 5%, LmPK inhibitor 0%, Shiga inhibitor 44*, CHX counter 27* and TbPYK inhibitor 1%.
Screening O=C(c1cc(F)ccc1F)C1CCCN(C(=O)c2ccc3nccnc3c2)C1 (configuration not stated) returned FBPA Giardia inh -3%, Sm TGR block -23%, LmPK inhibitor 1%, Shiga inhibitor 31*, CHX counter 22* and TbPYK inhibitor 0%.
Screening N#CCCn1c(=O)c(-c2ccc(Cl)cc2)nc2cnc(N3CCNCC3)nc21 returned FBPA Giardia inh -8%.
For Cc1ccc2[nH]c(C(=O)Nc3ccc(F)cc3)cc2c1 the results were FBPA Giardia inh -2%, Sm TGR block -18%, LmPK inhibitor 2%, CHX counter 22* and TbPYK inhibitor -17%.
Cc1ccsc1CN(C(=O)COc1ccc(Br)cc1)C1CCS(=O)(=O)C1 (configuration not stated) was read as Sm TGR block -1% and TbPYK inhibitor -6%.
O=C(NNC(=S)Nc1cccc2ccccc12)c1cccc(Br)c1 was read as FBPA Giardia inh 21%, Sm TGR block -9%, LmPK inhibitor -3%, Shiga inhibitor -13, CHX counter 11 and TbPYK inhibitor -1%.
For O=C(Nc1ccc(Cl)cc1)c1ccc(-n2cncn2)c([N+](=O)[O-])c1 the results were FBPA Giardia inh -12%, Sm TGR block -4%, LmPK inhibitor 0%, Shiga inhibitor -9, CHX counter 13 and TbPYK inhibitor 1%.
`Cc1ccc(CNC(=O)Cn2c3ncccc3c(=O)n2-c2ccc(C)cc2)cc1` gave Sm TGR block -3% and TbPYK inhibitor -8%.
`Cn1cnc2cc(NCc3cccs3)ccc21` gave FBPA Giardia inh 1%, Sm TGR block inconclusive, LmPK inhibitor -6%, Shiga inhibitor 65*, CHX counter 24* and TbPYK inhibitor 3%.
O=C(Nc1nccs1)c1sc2ccccc2c1Cl was read as FBPA Giardia inh 1%, Sm TGR block -11%, LmPK inhibitor -11%, Shiga inhibitor 78*, CHX counter 30* and TbPYK inhibitor -6%.
For CC(=C/c1ccco1)/C=N/N1CCN(c2ccccc2)CC1 the results were Sm TGR block -19%, LmPK inhibitor 16µM*, Shiga inhibitor 86* and CHX counter 46*.
Screening CCOC(=O)c1[nH]c(C)c(C(=O)C(C)C)c1C returned FBPA Giardia inh -1%, Sm TGR block 1%, LmPK inhibitor 12%, Shiga inhibitor 17, CHX counter 17* and TbPYK inhibitor -3%.
CSc1cccc(NC(=O)Nc2ccccc2)c1 was read as FBPA Giardia inh 0%, Sm TGR block 13%, LmPK inhibitor 5%, Shiga inhibitor 95, CHX counter 34* and TbPYK inhibitor 1%.
`Cc1ccc(NC(=O)COc2ccc3c(c2)OCO3)c(Cl)c1` gave Sm TGR block -7% and TbPYK inhibitor -3%.
Screening COc1ccccc1NC(=O)c1oc2ccccc2c1NC(=O)c1c(F)cccc1F returned Sm TGR block 1% and TbPYK inhibitor 3%.
For CC1(C)CCC(=O)N2CC[C@H]3C[C@H](OC(=O)Nc4ccc(Br)cc4)C[C@@H]1[C@H]32 the results were FBPA Giardia inh 1%, Sm TGR block -10%, LmPK inhibitor 0%, Shiga inhibitor 19, CHX counter 22* and TbPYK inhibitor -1%.
`COc1ccc(C(=O)c2coc3ccc(O)c(CN4CCOCC4)c23)cc1` gave FBPA Giardia inh 0%, Sm TGR block 5%, LmPK inhibitor 7%, Shiga inhibitor 38*, CHX counter 13* and TbPYK inhibitor -3%.
Screening N=C(N)n1cccn1 returned TbPYK inhibitor -2%.
Screening COc1ccc(O)c(C(=O)CC(=O)c2ccc(F)cc2)c1 returned FBPA Giardia inh inconclusive, Sm TGR block 1%, LmPK inhibitor -11%, Shiga inhibitor 51, CHX counter 20* and TbPYK inhibitor 1%.
Screening Cc1ccc2nc(-c3ccc(NC(=O)Cc4cccs4)cc3)[nH]c2c1 returned FBPA Giardia inh 4%, Sm TGR block -14%, LmPK inhibitor -6%, Shiga inhibitor 75, CHX counter 30* and TbPYK inhibitor -4%.
`Cc1cc([N+](=O)[O-])c2ccccc2[n+]1[O-]` gave FBPA Giardia inh inconclusive, Sm TGR block 13µM*, LmPK inhibitor -4%, Shiga inhibitor -32, CHX counter -4 and TbPYK inhibitor -1%.
`Cc1c(C(=O)OCC(=O)N2CCC(C)CC2)oc2ccccc12` gave Sm TGR block 1% and TbPYK inhibitor 4%.
`COc1ccc(Nc2c3c(nc4ccc(NC(=O)/C=C/c5cccc(OC)c5OC)cc24)CCCC3)cc1OC` gave Sm TGR block 1% and TbPYK inhibitor -7%.
`CN(C)C(=O)c1ccc(-c2nc(NCc3ccccc3)c3ccccc3n2)cc1` gave FBPA Giardia inh -14%.
For O=C(c1cccs1)N1CCCc2cc(NS(=O)(=O)c3ccc(Br)cc3)ccc21 the results were Sm TGR block -9% and TbPYK inhibitor -1%.
`COC(=O)c1cc(=O)c(O)c2c(O)c(O)ccc2c1` gave FBPA Giardia inh 5µM*.
`Clc1ccc(-c2nnc(SCc3nc4ccccc4[nH]3)o2)c(Cl)c1` gave FBPA Giardia inh 3%, Sm TGR block -1%, LmPK inhibitor -3%, Shiga inhibitor 32, CHX counter 17* and TbPYK inhibitor 3%.
